Assay outcomes from PubChem.
Only some compounds are listed: those with a hit (about 3.1% of all), similar ones and a draw of the others.
Cl transport mod = KCC2 cotransporter modulators, thallium flux, primary screen, cell-based, HEK293 KCC2, FluoZin-2 fluorescence, MLSMR. B-score of Tl+ flux slope (higher = more flux/activation; lower = inhibition) at 10 µM. KCC2 cells, thallium flux FluoZin-2 fluorescence. Solute carrier family 12 member 5 (Homo sapiens), Q9H2X9. actives 2.2% (n = 190,000);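 active = thallium flux slope and its plate-corrected score both differing from the plate sample mean at a set confidence after two filtering rounds, in either direction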;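 also: slope of fluorescence scaled to starting intensity during 10 to 20 s after thallium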
Target sequence (Q9H2X9 whole entry, looked up): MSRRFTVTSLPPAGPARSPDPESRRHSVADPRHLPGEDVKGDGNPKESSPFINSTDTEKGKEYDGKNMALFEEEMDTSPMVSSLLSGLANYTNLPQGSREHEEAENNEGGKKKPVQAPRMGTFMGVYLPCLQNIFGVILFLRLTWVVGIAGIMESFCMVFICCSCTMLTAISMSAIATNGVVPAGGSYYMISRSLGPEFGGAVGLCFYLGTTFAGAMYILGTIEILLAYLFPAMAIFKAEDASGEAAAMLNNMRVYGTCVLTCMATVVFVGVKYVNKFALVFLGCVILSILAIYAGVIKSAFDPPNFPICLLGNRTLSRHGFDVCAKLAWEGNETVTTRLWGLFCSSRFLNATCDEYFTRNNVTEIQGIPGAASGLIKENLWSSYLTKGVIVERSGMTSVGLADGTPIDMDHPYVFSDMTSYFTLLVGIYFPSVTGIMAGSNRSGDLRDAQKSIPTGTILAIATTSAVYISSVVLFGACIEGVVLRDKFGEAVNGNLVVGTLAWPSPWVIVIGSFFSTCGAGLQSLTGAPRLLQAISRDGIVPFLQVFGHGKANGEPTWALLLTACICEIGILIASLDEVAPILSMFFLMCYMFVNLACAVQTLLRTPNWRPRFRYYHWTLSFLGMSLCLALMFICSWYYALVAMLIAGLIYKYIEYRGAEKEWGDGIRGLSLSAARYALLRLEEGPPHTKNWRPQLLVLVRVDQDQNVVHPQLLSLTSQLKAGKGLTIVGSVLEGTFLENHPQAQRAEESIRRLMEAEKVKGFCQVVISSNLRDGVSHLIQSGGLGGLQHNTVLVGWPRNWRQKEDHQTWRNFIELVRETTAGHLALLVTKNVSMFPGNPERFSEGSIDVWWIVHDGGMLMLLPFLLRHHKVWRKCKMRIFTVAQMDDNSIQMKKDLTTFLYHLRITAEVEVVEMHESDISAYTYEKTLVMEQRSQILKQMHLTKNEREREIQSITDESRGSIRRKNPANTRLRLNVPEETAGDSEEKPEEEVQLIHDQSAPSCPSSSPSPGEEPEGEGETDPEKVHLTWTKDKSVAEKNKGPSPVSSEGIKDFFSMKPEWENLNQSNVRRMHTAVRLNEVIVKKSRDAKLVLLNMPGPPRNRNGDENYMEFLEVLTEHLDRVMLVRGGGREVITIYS
EP2 antag = human EP2 receptor antagonists, primary screen, TR-FRET cAMP, C6 glioma cells; C6 glioma cells expressing human EP2; cells stimulated with saturating PGE2; actives 0.52% (n = 260,000); inhibition, % at 25 µM;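 active = percent inhibition above 40 after rounding to a whole number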;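 also: rat C6 glioma host cells with rolipram phosphodiesterase inhibitor present; the protocol text gives 20 µM as final concentration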
EP2 modulator = EP2 receptor modulators, cAMP readout, primary screen, cell-based, HTRF cAMP, PGE2 stimulation. Prostaglandin E2 receptor EP2 subtype (Homo sapiens), P43116. EP2-expressing cells, cAMP HTRF FRET, PGE2 co-stimulation. induction, % at 25 µM. actives 0.83% (n = 260,000);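 active = compounds whose cAMP rise, as percent of the full-agonist control response, exceeds 60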;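 also: rat C6 glioma line stably carrying human EP2 under a CMV promoter; the protocol text gives 20 µM as final concentration; 100% = response of wells given 1 µM PGE2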
S1P3 antag = S1P3 receptor antagonists, primary screen, cell-based. AID 485, 2006. actives 0.27% (n = 170,000). Sphingosine 1-phosphate receptor 3 (Homo sapiens), Q99500. CHO S1P3 NFAT-BLA reporter, FRET fluorescence, antagonist mode. inhibition, % at 4.98 µM;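 active = inhibition above the plate cutoff, the mean inhibition of test wells on that plate plus 3 SD, cut at about 28% in these data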;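 also: cells challenged with S1P at its EC80 of 0.8 µM; blue over green emission ratio from cleaved BLA substrate after 4 h stimulation; 0% = S1P-stimulated wells and 100% = unstimulated DMSO-only wells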
KCC2 secondary = KCC2 modulators in sodium-free buffer, confirmation, cell-based, HEK293 KCC2, thallium flux, secondary assay; normalised thallium flux (F/F0 slope) at 10 µM; FluoZin2 fluorescence; hits give high values; shares compounds with Cl transport mod; actives 15% (n = 3,700);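 active = thallium flux slope above the same plate's solvent-only control mean plus 3 SD; inconclusive = the two replicate wells disagree; inactive = no significant difference from solvent-only control wells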
KCC2 bumet counter = thallium flux persisting under bumetanide in KCC2 cells, confirmation, counter-screen for KCC2 modulator project, cell-based, HEK293 KCC2, FluoZin2, secondary assay 3; shares compounds with Cl transport mod; HEK293-KCC2 + bumetanide/ouabain; hits give high values; normalized thallium flux at 10 µM; actives 49% (n = 3,700); AID 1714, 2009;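 active = thallium entry rate above the same plate's blocked-transporter control wells by more than 3 SD; inconclusive = the two repeat wells disagree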;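 also: raw slope of fluorescence over initial fluorescence between 10 and 20 s after thallium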
KCC2 secondary2 = KCC2 modulators without ouabain present, confirmation, cell-based, HEK293 KCC2, thallium flux, FluoZin2, secondary assay 2. shares compounds with Cl transport mod. thallium flux FluoZin2 fluorescence; actives lie on both sides; F/F0 rise rate, 10–20 s post-thallium. normalized thallium flux at 10 µM. actives 23% (n = 3,700);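 active = thallium flux slope more than 3 SD above or below the plate's solvent-only control mean, mostly below; inconclusive = the two repeat wells disagreed; inactive = no significant shift from solvent-only controls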;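 also: raw slope with 0.1% DMSO as baseline and bumetanide as block control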
HEK293 Tl flux = thallium flux modulation in parental HEK cells, confirmation, counter-screen for KCC2 modulator project, cell-based, counterscreen 1 | AID 1716, 2009 | shares compounds with Cl transport mod | HEK293 parental cells, thallium flux FluoZin2, ouabain; baseline-ratio fluorescence slope, 10–20 s after thallium | actives 46% (n = 3,700) | thallium flux rate (normalised fluorescence) at 10 µM;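 active = thallium flux rate significantly above the same plate's solvent-only control wells, beyond their mean plus 3 SD; inconclusive = the two replicate wells gave conflicting results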
KCC2 ouabain = KCC2 inhibitors and activators, ouabain retest, confirmation, HEK-KCC2 cells | HEK293-KCC2, thallium flux FluoZin2 fluorescence; bidirectional: low = inhibitor, high = activator | shares compounds with Cl transport mod | actives 48% (n = 3,700) | raw Tl+ flux slope (below DMSO = inhibition, above = activation) at 10 µM;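 active = thallium flux slope beyond 3 SD from same-plate DMSO control mean in most replicates, usually higher, sometimes lower; inconclusive = repeat tests gave conflicting results; inactive = no significant difference from controls in most replicates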;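 also: slope of initial-normalized fluorescence between seconds 10 and 20 after thallium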
HEK counter2 = native HEK Tl+ uptake effects, second counter-screen – HEK cells, counterscreen 2, counter-screen for KCC2 modulator project, confirmation; shares compounds with Cl transport mod; HEK293 parental, thallium flux FluoZin-2 fluorescence slope; thallium flux slope at 10 µM; actives 33% (n = 3,700);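 active = thallium flux slope above the same plate's solvent-control mean plus 3 SD in both duplicate wells; inconclusive = duplicate wells that disagreed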;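 also: run without ouabain in cells lacking the KCC2 cotransporter; slope of fluorescence scaled to its starting value between 10 and 20 s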
Numbers without * were called inactive; ? = inconclusive; · = no result shown.

SMILES | Cl transport mod | EP2 antag | EP2 modulator | S1P3 antag | KCC2 secondary | KCC2 bumet counter | KCC2 secondary2 | HEK293 Tl flux | KCC2 ouabain | HEK counter2
CC(=O)N(Cc1cccs1)Cc1cc2cc3c(cc2[nH]c1=O)OCCO3 | · | 8 | -17 | · | · | · | · | · | · | ·
CC(=O)Nc1sc2c(c1C(c1ccccn1)N1CCCC1)CCCC2 (configuration not stated) | -0.028 | 3 | 20 | -5 | · | · | · | · | · | ·
CCCN(C(=O)Cc1cccs1)c1nnc(-c2ccc(C(C)(C)C)cc2)s1 | · | 6 | 23 | · | · | · | · | · | · | ·
CN(C(=O)c1cccc(C#N)c1)c1nnc(-c2cnccn2)s1 | · | 13 | -7 | -23 | 0.011 | 0.0064 | 0.031 | 0.0075 | 0.023 | ?
O=[N+]([O-])c1ccc2nc(/C=C/c3ccc(Cl)cc3)[nH]c2c1 | -4.5* | 24 | -23 | · | 0.007 | 0.0052 | 0.029 | 0.0077 | ? | 0.0099
O=C(Nc1ccc2nc(-c3ccccn3)[nH]c2c1)c1ccccc1F | · | 11 | -87 | · | · | · | · | · | · | ·
CCOc1nc(-c2ccc(C)cc2)ccc1-c1noc(-c2cccnc2)n1 | 2.9* | -3 | 2 | -4 | 0.0083 | 0.0046 | 0.029 | 0.0076 | 0.02 | 0.01
COc1ccc(NC(=O)c2cccnc2N2CCCC2)cc1 | · | 6 | 26 | · | ? | 0.005 | 0.031 | 0.008 | 0.019 | 0.011
CCOc1cc(C)c(C2C(C#N)=C(N)OC3=C2C(=O)CC(C)(C)C3)cc1C(C)C (configuration not stated) | · | 13 | 9 | · | · | · | · | · | · | ·
N#Cc1c2n(c3c(=S)nc[nH]c13)CCCCC2 | 5.2* | 24 | 37 | · | 0.0065 | 0.014* | 0.032 | 0.014* | ? | 0.014*
Cc1cc(C)c2cc(C)c3nnc(SCC(=O)Nc4ccccc4Cl)n3c2c1 | · | 6 | 3 | · | · | · | · | · | · | ·
O=C(c1ccc(COc2ccccc2Br)o1)N1CCN(c2ccccn2)CC1 | -6.5* | 4 | 9 | · | ? | ? | 0.032 | 0.0058* | 0.013* | 0.011
CCc1ccccc1NC(=S)NN | -0.39 | 9 | 23 | 10 | · | · | · | · | · | ·
CCOC(=O)C1=C(C)N=C2SC(C)C(=O)N2C1c1ccc(OC)c(OC)c1 (configuration not stated) | · | 11 | -8 | · | · | · | · | · | · | ·
COC(=O)CSc1cnc2ccccc2n1 | -0.012 | 2 | 14 | · | · | · | · | · | · | ·
CCOC(=O)Cc1csc(NC(=S)NC(=O)c2ccc(F)cc2)n1 | 11* | · | -11 | · | 0.0072 | 0.039* | 0.041* | 0.03* | 0.046* | 0.02*
Cc1cccc2cc(C#N)c(SCC(=O)Nc3c[nH]c(=O)[nH]c3=O)nc12 | · | 12 | 48 | · | · | · | · | · | · | ·
Cn1c(NC(=S)Nc2ccccc2)nc2ccccc21 | 7.4* | 4 | 23 | 6 | ? | 0.064* | 0.031 | 0.023* | 0.043* | 0.014*
CC(C)OCCCn1c(=S)[nH]c2ncccc2c1=O | 13* | · | 30 | -30 | 0.017* | 0.034* | 0.031 | 0.016* | 0.03* | 0.012*
